Inconclusive results are not listed. A call without a number means that no potency is given here. Active and inactive are the calls of the source. Calls follow the shape of the dose curve; as a rule, active = well fitted curve in the direction sought with a large enough effect; inconclusive = small, poorly fitted or top-dose-only effect, or another doubt; inactive = no such curve, though single readings can be large; an effect the other way counts as inactive or inconclusive.
Columns and labels:
[1] = target: Tyrosine-protein kinase Yes (Homo sapiens) (UniProt P07947); assay: qHTS for small molecule inhibitors of Yes1 kinase: Primary Screen (AID 686947); also: nearly all actives have a fitted effect of over 60% in size; also: potency is read from the fitted curve at half-maximal effect
Tyrosine-protein kinase Yes (Homo sapiens), sequence (P07947 whole entry, looked up): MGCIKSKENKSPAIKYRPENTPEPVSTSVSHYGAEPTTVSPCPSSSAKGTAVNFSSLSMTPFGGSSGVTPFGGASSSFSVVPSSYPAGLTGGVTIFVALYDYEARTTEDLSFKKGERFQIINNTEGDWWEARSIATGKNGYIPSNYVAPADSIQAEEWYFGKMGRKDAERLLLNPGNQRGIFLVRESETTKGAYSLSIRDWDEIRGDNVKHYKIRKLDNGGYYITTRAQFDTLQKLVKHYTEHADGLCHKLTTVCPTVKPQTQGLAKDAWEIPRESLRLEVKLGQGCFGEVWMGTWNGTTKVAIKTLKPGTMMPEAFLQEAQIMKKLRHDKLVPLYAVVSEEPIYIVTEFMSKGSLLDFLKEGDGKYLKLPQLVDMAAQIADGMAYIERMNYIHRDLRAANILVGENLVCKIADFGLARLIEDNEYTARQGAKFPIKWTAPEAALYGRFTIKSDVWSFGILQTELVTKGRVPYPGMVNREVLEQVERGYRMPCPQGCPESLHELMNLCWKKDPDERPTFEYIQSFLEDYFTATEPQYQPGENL
Procedure, shortened: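 ADP-Glo luminescence reports ADP formed by 4 nM Yes1 phosphorylating poly(E4Y) (0.3 mg/mL) with 0.1 mM ATP for 60 min at room temperature, following 20 min compound preincubation; normalised between DMSO wells with and without enzyme.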

[2] = qHTS for small molecule inhibitors of Yes1 kinase: Counter Assay (AID 686950);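 also: no kinase present so only ADP-Glo detection of a fixed ADP amount is tested; luminescence from ADP-Glo reporting ADP in a fixed ATP and ADP mixture; series mostly up to about 77 µM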
Procedure, shortened: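 No kinase present; 0.08 mM ATP + 0.02 mM ADP in 50 mM Tris pH 7.5, 10 mM MgCl2, 150 mM NaCl, 1 mM DTT; 20 min compound preincubation, 60 min RT, ADP-Glo luminescence, normalized to ATP/ADP (max) and ATP-only (min).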

| Compound | Potency [1] | outcome [2] |
| --- | --- | --- |
| COc1ccc(CC2SC(=O)NC2=O)cc1C(=O)NCc1ccc(C(F)(F)F)cc1 (stereo not drawn) | inactive | inactive |
| CC(C)(C)c1cc(NC(=O)Nc2ccc(-c3cn4c(n3)sc3cc(OCCN5CCOCC5)ccc34)cc2)no1 | inactive | inactive |
| COc1cc2nccc(Oc3ccc(NC(=O)C4(C(=O)Nc5ccc(F)cc5)CC4)cc3)c2cc1OC | 1.09 µM (active) | inactive |
| CCCCCN(CCC12CC3CC(CC(C3)C1)C2)C(=O)NCCCc1ccncc1 | inactive | inactive |
| CCC(=C(c1ccccc1)c1ccc(OCCN(C)C)cc1)c1ccccc1 | inactive | inactive |
| Cc1cccc(C=NNc2cc(N3CCOCC3)nc(OCCc3ccccn3)n2)c1 | – | inactive |
| O=C(C=Cc1cccc(S(=O)(=O)Nc2ccccc2)c1)NO | – | inactive |
| Cc1ccc(C(=O)Nc2ccc(CN3CCN(C)CC3)c(C(F)(F)F)c2)cc1C#Cc1cnc2cccnn12 | – | inactive |
| COc1ccc(C=Cc2cc(OC)c(OC)c(OC)c2)cc1O | inactive | inactive |
| C[C@@H]1CN(CC(=O)Nc2ccc3c(c2)Cc2cccc(-c4cc(=O)cc(N5CCOCC5)o4)c2S3)C[C@H](C)O1 | inactive | inactive |
| COc1cc(OC2CCN(C)CC2)ccc1Nc1ncc2c(n1)n(C1CCCC1)c(=O)n2C | – | inactive |
| Cc1cnc(-c2cnc(NCCNc3ccc(C#N)cn3)nc2-c2ccc(Cl)cc2Cl)[nH]1 | inactive | inactive |
| Nc1ccc(C(=O)c2cc3c(ccc4ccccc43)[nH]2)cc1 | 30.7 µM (active) | inactive |
| CCN(CC)CCCCNc1ncc2cc(-c3cc(OC)cc(OC)c3)c(NC(=O)NC(C)(C)C)nc2n1 | 9.72 µM (active) | inactive |
| CC(C)(C)c1cc(C(C)(C)C)c(NC(=O)c2c[nH]c3ccccc3c2=O)cc1O | – | inactive |
| O=C(c1ccc(Nc2nccc(-c3cc4ccccc4s3)n2)cc1)N1CCC(N2CCCC2)CC1 | – | inactive |
| COCCn1c2c([n+](Cc3cnccn3)c1C)C(=O)c1ccccc1C2=O | – | inactive |
| C=C1C(=CC=C2CCCC3(C)[C@@H]([C@H](C)C=CC=CC(O)(CC)CC)CC[C@@H]23)C[C@@H](O)C[C@@H]1O (stereo partly drawn) | – | inactive |
| CC1(C)CCC(c2ccc(Cl)cc2)=C(CN2CCN(c3ccc(C(=O)NS(=O)(=O)c4ccc(N[C@H](CCN5CCOCC5)CSc5ccccc5)c(S(=O)(=O)C(F)(F)F)c4)cc3)CC2)C1 | – | inactive |
| COc1cc(C(C)C)c2c(c1)S(=O)(=O)N(COc1cc(=O)n3cccc(OCCN4CCCCC4)c3n1)C2=O | – | inactive |
| Nc1nc(-c2nn(Cc3ccccc3F)c3ncccc23)nc(N)c1N1CCOCC1 | – | inactive |
| Cn1cc(-c2[nH]c3cc(NC(=O)[C@H](N)C4CCCCC4)cc4c3c2C=NNC4=O)cn1 | – | inactive |
| C[C@]1(CO)CN(c2cc(C(=O)Nc3ccc4c(c3)-c3c(c(C(N)=O)nn3-c3ccc(F)cc3)CC4)c(Cl)cn2)C[C@@]1(C)CO | – | inactive |
| NC(=O)c1c(OCc2c(F)cc(Br)cc2F)nsc1NC(=O)NCCCCN1CCCC1 | – | inactive |
| O=C(O)c1ccc2cc(-c3ccc(O)c(C45CC6CC(CC(C6)C4)C5)c3)ccc2c1 | – | inactive |

| Compound | Potency [1] | outcome [2] |
| --- | --- | --- |
| C[C@@H](Oc1cc(-n2cnc3ccc(CN4CCN(C)CC4)cc32)sc1C(N)=O)c1ccccc1C(F)(F)F | – | inactive |
| Cc1[nH]nc2ccc(-c3cncc(OC[C@@H](N)Cc4ccccc4)c3)cc12 | – | inactive |
| Cc1ccc(C(=O)Nc2cccc(C(F)(F)F)c2)cc1-c1ccc2nc(NCCN3CCOCC3)ncc2c1 | – | inactive |
| Cc1cn(-c2cc(NC(=O)c3ccc(C)c(Nc4nccc(-c5cccnc5)n4)c3)cc(C(F)(F)F)c2)cn1 | – | inactive |
| N#CCNC(=O)c1ccc(-c2ccnc(Nc3ccc(N4CCOCC4)cc3)n2)cc1 | – | inactive |
| CC(C)(C)OC(=O)Nc1ccc(-c2cc(C(=O)NCCCCCCC(=O)NO)no2)cc1 | – | inactive |
| CCCCc1nc2cc(C=CC(=O)NO)ccc2n1CCN(CC)CC | – | inactive |
| CC(=O)Nc1sc2c(c1-c1nc3ccccc3s1)CNC2 | – | inactive |
| Cc1ccc(-c2ncn(-c3ccc(Nc4nccc(-c5cccc(N6CCOCC6)c5)n4)cc3)n2)cn1 | – | inactive |
| COc1cc(=C2C=c3ccccc3=N2)[nH]c1=Cc1[nH]c(C)cc1C | – | inactive |
| C=CC(=O)Nc1cccc(Oc2nc(Nc3ccc(N4CCN(C)CC4)cc3OC)ncc2Cl)c1 | – | inactive |
| CC[C@@H]1C(=O)N(C)c2cnc(Nc3ccc(C(=O)NC4CCN(C)CC4)cc3OC)nc2N1C1CCCC1 | – | inactive |
| CNC(=O)c1cc(Oc2ccc(NC(=O)Nc3cc(C(C)(C)C)nn3-c3ccc4ncccc4c3)c(F)c2)ccn1 | – | inactive |
| Nc1ccccc1NC(=O)c1ccc(CNC(=O)OCc2cccnc2)cc1 | – | inactive |
| CC(C)c1ccc(Cn2ccc3c4c(N)nc(NC5CC5)nc4ccc32)cc1 | – | inactive |
| CC(C)(C)c1cnc(CSc2cnc(NC(=O)C3CCNCC3)s2)o1 | – | inactive |
| CCN1CCN(Cc2ccc(-c3cc4c(N[C@H](C)c5ccccc5)ncnc4[nH]3)cc2)CC1 | – | inactive |
| CC(=O)c1c(C)c2cnc(Nc3ccc(N4CCNCC4)cn3)nc2n(C2CCCC2)c1=O | – | inactive |
| CNc1nccc(-c2cccnc2Oc2cc(C(=O)Nc3cccc(C(F)(F)F)c3)ccc2C)n1 | – | inactive |
| C[C@@]12O[C@@H](C[C@]1(O)CO)n1c3ccccc3c3c4c(c5c6ccccc6n2c5c31)CNC4=O | – | inactive |
| CC1(C)OC2=C(C(=O)c3ccccc3C2=O)[C@H](NCc2ccccc2)[C@H]1O | – | inactive |
| NC(=O)Nc1cc(-c2cccc(F)c2)sc1C(=O)N[C@H]1CCCNC1 | – | inactive |
| Cc1cc(Nc2cc(NC(=O)c3c(Cl)cccc3Cl)ccn2)nc(N)n1 | – | inactive |
| Cc1ccc(C(N)=O)cc1Nc1nccc(-c2cn(C(C)C)c3cnccc23)n1 | – | inactive |
| O=C(Nc1cc(C(F)(F)F)cc(C(F)(F)F)c1)c1cc(Cl)ccc1O | – | inactive |

| Compound | Potency [1] | outcome [2] |
| --- | --- | --- |
| C=CC(=O)N1CCC[C@@H](n2nc(-c3ccc(Oc4ccccc4)cc3)c3c(N)ncnc32)C1 | – | inactive |
| CC(C)C[C@H](NC(=O)CNC(=O)c1cc(Cl)ccc1Cl)B(O)O | – | inactive |
| C=CCn1c(=O)c2cnc(Nc3ccc(N4CCN(C)CC4)cc3)nc2n1-c1cccc(C(C)(C)O)n1 | – | inactive |
| Cc1cn2c(-c3cn[nH]c3)cnc2c(Nc2ccc(C(=O)N3CCNCC3)cc2F)n1 | – | inactive |
| CC(C)=CCCC(C)=CCCC(C)=CCSc1ccccc1C(=O)O | – | inactive |
| CC[C@H](CO)Nc1nc(NCc2ccccc2)c2ncn(C(C)C)c2n1 | – | inactive |
| CN1CCN(c2ccc3nc(-c4c(N)c5c(F)cccc5[nH]c4=O)[nH]c3c2)CC1 | – | inactive |
| CC(C)(O)CCc1ccc(OCc2cc(-c3cccc(OC(F)F)c3)c3ncccc3c2)cc1 | – | inactive |
| Cc1cc(Nc2cc(N3CCN(C)CC3)nc(Sc3ccc(NC(=O)C4CC4)cc3)n2)n[nH]1 | – | inactive |
| COc1cc2c(Oc3ccc4[nH]c(C)cc4c3F)ncnc2cc1OCCCN1CCCC1 | – | inactive |
| Cc1nc2cnc3ccc(C#Cc4cccnc4)cc3c2n1-c1ccc(C(C)(C)C#N)cc1 | – | inactive |
| C1=CCOCc2cc(ccc2OCCN2CCCC2)Nc2nccc(n2)-c2cccc(c2)OCC1 | – | inactive |
| c1cc(-c2cnn3cc(-c4ccc(OCCN5CCCCC5)cc4)cnc23)ccn1 | – | inactive |
| CN(C)CC=CC(=O)Nc1cc2c(Nc3ccc(F)c(Cl)c3)ncnc2cc1O[C@H]1CCOC1 | – | inactive |
| Nc1cc(C(F)(F)F)c(-c2cc(N3CCOCC3)nc(N3CCOCC3)n2)cn1 | – | inactive |
| O=C(NC1CCNCC1)c1[nH]ncc1NC(=O)c1c(Cl)cccc1Cl | – | inactive |
| COc1cc2c(Oc3ccc(NC(=O)C4(C(=O)Nc5ccc(F)cc5)CC4)cc3F)ccnc2cc1OCCCN1CCOCC1 | – | inactive |
| COc1ccc2c(c1)CC[C@@H](CN(C)CC(=O)O)[C@H]2c1ccccc1 | – | inactive |
| CC[C@@H]1C(=O)N(C)c2cnc(Nc3ccc(C(=O)NC4CCC(N5CCN(CC6CC6)CC5)CC4)cc3OC)nc2N1C(C)C (stereo partly drawn) | – | inactive |
| Fc1cc(-c2cccc3ncc(-c4cnn(C5CCNCC5)c4)nc23)cc(F)c1CN1CCOCC1 | – | inactive |
| C[C@@H](Oc1cc(-c2cnn(C3CCNCC3)c2)cnc1N)c1c(Cl)ccc(F)c1Cl | – | inactive |
| O=C(NCCS(=O)(=O)c1ccc(C(F)(F)F)cn1)c1ccc(Cl)cc1 | – | inactive |
| O=C(C=Cc1c(C(=O)O)[nH]c2cc(Cl)cc(Cl)c12)Nc1ccccc1 | – | inactive |

From PubChem BioAssay (NCATS)
